# Reference: PubChem BioAssay (NCATS)
# Values joined by “and” are separate entries in the source; they are usually repeats but may differ in a detail not shown here. Equal values may be shown once. Records with an inconclusive call do not appear. Entries that show only a call come without a potency. Active and inactive are the calls of the source. Calls come from the whole dose curve; as a rule, active = well fitted cell-killing curve with a large enough effect; inconclusive = small, poorly fitted or top-dose-only effect; inactive = flat fitted curve, though single readings scatter.
# Test: qHTS of pediatric cancer cell lines to identify multiple opportunities for drug repurposing: Primary screen for RD cells (AID 1347104); note: nearly all actives have a fitted effect of over 55% in size
# Details: RD rhabdomyosarcoma viability, CellTiter-Glo luminescence, 48 h; series mostly up to 46 µM
# Source text: Drug repurposing or repositioning has been offered as a strategy for drug development in oncology programs. This approach has special potential for childhood cancers and other rare or orphan diseases, where the expected return on new drug development has been a disincentive to pharmaceuticals. […] In this project we exploit the poly-pharmacology of drugs to discover new indications via phenotypic screening of a panel of 19 well-characterized cell lines derived from solid tumors seen in children and adolescents. The goal is to identify approved drugs with previously unrecognized anticancer properties that has the potential to reveal new mechanisms and biological processes involved in carcinogenesis or drug resistance. We employed a titration-based paradigm (quantitative high-throughput screening or qHTS), where all compounds were tested at multiple concentrations for their effect on cell viability. Concentration-response curves (CRCs) were derived directly from the primary screen, and both potency and efficacy values were used to identify compounds with robust bioactivity profiles. We screened the NIH Chemical Genomics Center (NCGC) Pharmaceutical Collection (NPC) and Mechanism Interrogation Plate (MIPE) small molecule collections of approved and investigational compounds against these cell lines; and measured metabolically active cells after 48 hours of compound treatment as a proxy for cell viability. […] Assay Submitter: Nathalia J. Martinez, National Center for Advancing Translational Sciences, National Institutes of Health, Rockville, MD, USA; email: natalia.martinez@nih.gov Shen, M et al. Quantitative high-throughput phenotypic screening of pediatric cancer cell lines identifies multiple opportunities for drug repurposing. Oncotarget 2017 Dec 19;9(4):4758-4772. PMID 29435139.
# The cells were obtained from University of North Carolina (UNC), Pediatric Preclinical Testing Program (PPT), and Coriell Institute (CI). qHTS cell viability assay: Cells were assayed in growth media at a density of 500-1,000 cells/well. Five microliters of cells were dispensed into 1,536-well, white, solid-bottom, TC-treated plates (Greiner Bio One) using a multidrop dispenser and incubated at 37 degrees C, 5% CO2, under a humidified atmosphere for 5 hours. Twenty-three nanoliters of compounds and controls (neutral control DMSO or positive control bortezomib at final concentration of 2.3 µM) were subsequently transferred by Kalypsys pintool. For primary screens, the MIPE collection was tested at 11-point dilutions (final concentrations range from 0.78 nM to 46 µM) and the NPC collection at 8-point dilutions (final concentrations range from 0.59 nM to 46 µM). Compounds tested in follow-up screens were assayed at 11-point dilutions. Cells were incubated for 48 hours, followed by addition of 3 µL of CellTiter-Glo (Promega). After a 15 min incubation at room temperature, samples were analyzed for luminescence intensity using a ViewLux High-throughput CCD imager equipped with clear filters.
# Potency is the fitted concentration of half-maximal effect.
row,SMILES,Potency
1,CN(C)CCOC(c1ccccc1)c1ccccc1,inactive
2,COc1ccccc1N1CCN(CC(O)COc2cccc3ccccc23)CC1 (stereo not given),inactive
3,Clc1ccccc1C(c1ccccc1)(c1ccccc1)n1ccnc1,18.7 µM (active)
4,CCCCc1oc2ccccc2c1C(=O)c1cc(I)c(OCCN(CC)CC)c(I)c1,26.4 µM (active) and 26.6 µM (active)
5,Cc1cnc(C(=O)NCCc2ccc(S(=O)(=O)NC(=O)NC3CCCCC3)cc2)cn1,inactive
6,CC[C@@]1(O)C(=O)OCc2c1cc1n(c2=O)Cc2cc3c(CN(C)C)c(O)ccc3nc2-1,2.66 µM (active) and 4.69 µM (active)
7,NCCS(=O)(=O)O,inactive
8,CC#C[C@]1(O)CC[C@H]2[C@@H]3CCC4=CC(=O)CCC4=C3[C@@H](c3ccc(N(C)C)cc3)C[C@@]21C,26.6 µM (active) and 662 nM (active)
9,Cn1c(=O)c2[nH]cnc2n(C)c1=O,inactive
10,CC(=O)OCC(CCn1cnc2cnc(N)nc21)COC(C)=O,inactive
11,Nc1c2c(nc3ccccc13)CCCC2,inactive
12,CC(C)(Oc1ccc(C2CC2(Cl)Cl)cc1)C(=O)O (stereo not given),inactive
13,CC(C)Cc1ccc(C(C)C(=O)O)cc1 (stereo not given),inactive
14,Clc1ccc2nsnc2c1NC1=NCCN1,inactive
15,Cc1cn([C@H]2C=C[C@@H](CO)O2)c(=O)[nH]c1=O,inactive
16,C[C@H]1c2cccc(O)c2C(O)=C2C(=O)[C@]3(O)C(O)=C(C(N)=O)C(=O)[C@@H](N(C)C)[C@@H]3[C@@H](O)[C@@H]21,inactive
17,CN1C2CCC1CC(OC(=O)C(CO)c1ccccc1)C2 (stereo not given),inactive
18,COc1ccc2[nH]cc(CCNC(C)=O)c2c1,inactive
19,O=C(c1ccc(F)cc1)C1CCN(CCn2c(=O)[nH]c3ccccc3c2=O)CC1,inactive
20,O=C(C1CCCCC1)N1CC(=O)N2CCc3ccccc3C2C1 (stereo not given),inactive

row,SMILES,Potency
1,CN(C)C(=O)C(CCN1CCC(O)(c2ccc(Cl)cc2)CC1)(c1ccccc1)c1ccccc1,26.4 µM (active) and 26.6 µM (active)
2,COc1ccc(CCN(C)CCCC(C#N)(c2ccc(OC)c(OC)c2)C(C)C)cc1OC (stereo not given),inactive
3,Cn1c(=O)c2c(ncn2C)n(C)c1=O,inactive
4,CCN1CCCC1CNC(=O)c1cc(S(=O)(=O)CC)c(N)cc1OC (stereo not given),inactive
5,COc1cc2nc(N3CCN(C(=O)c4ccco4)CC3)nc(N)c2cc1OC,29.6 µM (active)
6,CNCCCC12CCC(c3ccccc31)c1ccccc12,29.6 µM (active)
7,CN(C)c1nc(N(C)C)nc(N(C)C)n1,inactive
8,CC(C)(C)C(=O)Oc1ccc(S(=O)(=O)Nc2ccccc2C(=O)NCC(=O)O)cc1,inactive
9,CN1CCN2c3ccccc3Cc3ccccc3C2C1 (stereo not given),inactive
10,COc1ccccc1OCC(O)CN1CCN(CC(=O)Nc2c(C)cccc2C)CC1 (stereo not given),inactive
11,N[C@@H](Cc1c[nH]c2ccc(O)cc12)C(=O)O,inactive
12,CC(COc1ccccc1)N(CCCl)Cc1ccccc1 (stereo not given),inactive
13,COc1ccccc1OCCNCC(O)COc1cccc2[nH]c3ccccc3c12 (stereo not given),inactive
14,O=C1c2c(O)ccc(O)c2C(=O)c2c(NCCNCCO)ccc(NCCNCCO)c21,4.69 µM (active) and 6.68 µM (active)
15,Cn1ccc2cc3c(cc21)CCN3C(=O)Nc1cccnc1,inactive
16,CCOC(=O)C(C)(C)Oc1ccc(Cl)cc1,inactive
17,CC1(C)O[C@H]2CC(=O)OC[C@]23[C@H]2CC[C@@]4(C)[C@H](c5ccoc5)OC(=O)[C@H]5O[C@]54[C@]2(C)C(=O)C[C@@H]13,inactive
18,COc1ccc(C2CNC(=O)C2)cc1OC1CCCC1 (stereo not given),inactive
19,O=c1c(-c2ccc(O)cc2)coc2cc(O)cc(O)c12,inactive
20,O=C1N(c2ccccc2)c2ccccc2C1(Cc1ccncc1)Cc1ccncc1,inactive
